ChEMBL document CHEMBL3988442, “University of Dundee, Small-Polar-MMV Screening Library” (2021)

How the values were obtained:
[1] = biological target: T1, Aspartate--tRNA(Asp/Asn) ligase (Mycobacterium tuberculosis (strain ATCC 25618 / H37Rv)) (UniProt P9WFW3); test: Assay for Asp RNA synthetase-1 from Mycobacterium tuberculosis; assay type: functional; design: scale not given: direction of the effect not stated beside the values; conditions: 30 µM; also: in the data most compounds retested in dose-response had high values
T1 sequence (whole entry): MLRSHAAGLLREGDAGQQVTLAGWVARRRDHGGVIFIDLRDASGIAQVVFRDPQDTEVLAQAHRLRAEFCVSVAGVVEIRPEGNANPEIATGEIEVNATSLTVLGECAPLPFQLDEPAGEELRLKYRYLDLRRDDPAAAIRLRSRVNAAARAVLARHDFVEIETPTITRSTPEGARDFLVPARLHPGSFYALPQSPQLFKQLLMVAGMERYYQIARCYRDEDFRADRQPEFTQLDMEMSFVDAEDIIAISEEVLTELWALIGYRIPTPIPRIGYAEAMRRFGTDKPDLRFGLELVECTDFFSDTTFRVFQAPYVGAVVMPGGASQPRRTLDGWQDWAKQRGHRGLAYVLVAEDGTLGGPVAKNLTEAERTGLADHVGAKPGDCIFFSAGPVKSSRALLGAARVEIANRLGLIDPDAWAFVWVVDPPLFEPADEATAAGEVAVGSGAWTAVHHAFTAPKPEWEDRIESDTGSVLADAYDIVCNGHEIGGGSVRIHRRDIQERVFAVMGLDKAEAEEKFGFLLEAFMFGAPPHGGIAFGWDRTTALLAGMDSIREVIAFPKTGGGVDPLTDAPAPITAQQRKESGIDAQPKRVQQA

[2] = biological target: Shiga toxin 2 (Escherichia coli O157:H7) (UniProt P09385+P09386); test: E. coli 0.157:H7 Shiga Toxin SOP - stx2 screening assay; assay type: functional; design: scale not given: direction of the effect not stated beside the values; conditions: 30 µM

| SMILES | Percent Effect [1] [%] | Percent Effect [2] [%] |
| --- | --- | --- |
| CC(=O)N(C)CC(=O)Nc1cccc(N2CCN(CC3CC3)CC2)c1 | 7.12 | -14.8 |
| COCC1CC2(CCN(C(=O)c3occc3C)CC2)CO1 (stereo not drawn) | 2.64 | -0.429 |
| CCCc1cc(CNC(=O)C2CCOc3ccccc3C2)on1 (stereo not drawn) | 2.59 | 17.5 |
| Cc1cc(-c2cnc(N3CCCC(C)C3)nc2-c2cccnc2C)on1 (stereo not drawn) | 7.13 | -30.1 |
| CN1CCC(c2cccc(Cc3ccc(F)cc3)n2)CC1 | -0.194 | -29.1 |
| Cc1cnn(CC2CN(c3ncnc4ccccc34)CCO2)c1 (stereo not drawn) | -7 | 6.94 |
| CC(C)C1CN(C(=O)c2ccc(C(N)=O)cc2)CCS1 (stereo not drawn) | 9.66 | -45.2 |
| O=C1CC2(CCN(S(=O)(=O)C3CC3)C2)CN1c1cncnc1 (stereo not drawn) | 4.51 | -33.9 |
| O=C(CN1CCCCC1Cn1cncn1)NCc1ccccn1 (stereo not drawn) | 4.05 | 4.47 |
| Cc1nc2c(c(C)c1CC(=O)NCc1cccc(C#N)c1)c(=O)[nH]n2C | 0.634 | 25.4 |
| O=S(=O)(c1ccccc1)N1CCCCC1c1cc[nH]n1 (stereo not drawn) | 4.1 | 62 |
| Cc1nc(-c2ccccc2)sc1C(=O)NCCNc1ncccn1 | -2.89 | 28.3 |
| CCN(CC)Cc1cn2c(n1)CN(C(=O)c1cc(C)on1)CC2 | 3.22 | 2.01 |
| Cc1nc(-c2nnc[nH]2)sc1C(=O)N(Cc1cccnc1)C1CC1 | -2.72 | 7.27 |
| Cc1cnn(CCNCc2ccccc2C#N)c1 | -1.14 | 12.5 |
| CN(C)C(CNC(=O)NCCc1cccc(O)c1)c1ccco1 (stereo not drawn) | 2.5 | -5.55 |
| Cc1cccc(CN2C[C@@H]3CN(C(=O)[C@H]4CCCO4)C[C@@H]3C2=O)c1 | -6.69 | -9.8 |
| CN(C)S(=O)(=O)N1CC[C@@H]2CN(Cc3cnn(C)c3)C[C@@H]2C1 | 6.22 | -8.71 |
| Cc1ccc(NC(C)C(=O)NCc2cccs2)cc1C (stereo not drawn) | 3.13 | -30.8 |
